# Compound activity deposited in PubChem BioAssay by National Center for Advancing Translational Sciences (NCATS).
# Hits are enriched below; roughly 12% of the tested compounds scored in any of these assays.
# BAZ2B inh = BAZ2B (human) inhibition; Q9UIF8; AlphaScreen BAZ2B-H3K14Ac peptide displacement; Potency, µM (doses to about 114 µM), most hits filed as inhibitors; hit rate 4.4% among 360,000; note: nearly all actives have a fitted effect of over 60% in size
#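 AlphaScreen displacement: compounds (up to 110uM) incubated 30 min at room temperature with a preformed 50 nM BAZ2B/50 nM biotinylated H3K14Ac peptide complex in PBS pH 7.4 with Tween-20. Donor and acceptor beads at 10 ug/mL final added, 20 min light-protected before reading.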
# JMJD2A Tudor = JMJD2A Tudor domain (human) inhibition; hit rate 4.4% among 390,000; AID 504339; Potency, µM (series often up to 114 µM), usual class: inhibitors; AlphaScreen JMJD2A-Tudor / H3K4me3 peptide binding; O75164; note: nearly all actives have a fitted effect of over 50% in size
# PI5P4Ka inh = blocks human PI5P4K alpha kinase activity | AID 652105 | max response, % | hit rate 1.2% among 330,000 | P48426 | PI5P4Kalpha enzyme, ADP-Glo luminescence, 60 min; hits give low values; active = max response of -50% or lower; inconclusive = between -30% and -50%; inactive = -30% or higher; note: value at the top dose of about 77 µM
#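 Human PI5P4Kalpha with substrate in 0.038 M HEPES pH 7.4, 0.28 mM EGTA, 0.1% CHAPS, 5% DMSO; reaction started with 5 microM ATP (final), 60 min at room temperature. ADP formed read by ADP-Glo luminescence.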
# HP1b binding inh = blocks HP1-beta chromodomain binding to methylated histone tails | P83916 | AlphaScreen HP1-beta / biotin-H3K9me3 peptide binding | Potency, µM (series often up to 114 µM), hits mostly inhibitors | hit rate 0.56% among 390,000 | AID 540317; note: nearly all actives have a fitted effect of over 70% in size
# Target sequence (P83916 whole entry, looked up): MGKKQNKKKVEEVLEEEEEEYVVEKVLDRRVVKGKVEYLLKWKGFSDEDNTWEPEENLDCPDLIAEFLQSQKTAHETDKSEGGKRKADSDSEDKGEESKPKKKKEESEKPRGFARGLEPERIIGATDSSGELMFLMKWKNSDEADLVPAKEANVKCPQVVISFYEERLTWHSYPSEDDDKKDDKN
#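 HP1-beta protein (50 nM final) preincubated 30 min at room temperature with biotinylated H3(1-18)K9me3 peptide (50 nM) in PBS pH 7.4, 0.01% Tween-20, then compound added for 30 min. AlphaScreen streptavidin donor/nickel chelate acceptor beads (10 ug/mL final), 30 min dark, luminescence read.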
# G9a block = G9a (human) methyltransferase inhibition. Potency, µM (titrated, usually from 102 µM), actives largely listed as inhibitors. G9a H3K9 monomethylation, AlphaScreen, 2 h. Q96KQ7. AID 504332. hit rate 8.8% among 350,000; note: nearly all actives have a fitted effect of over 75% in size
# Target sequence (Q96KQ7 913-1193 limits assumed): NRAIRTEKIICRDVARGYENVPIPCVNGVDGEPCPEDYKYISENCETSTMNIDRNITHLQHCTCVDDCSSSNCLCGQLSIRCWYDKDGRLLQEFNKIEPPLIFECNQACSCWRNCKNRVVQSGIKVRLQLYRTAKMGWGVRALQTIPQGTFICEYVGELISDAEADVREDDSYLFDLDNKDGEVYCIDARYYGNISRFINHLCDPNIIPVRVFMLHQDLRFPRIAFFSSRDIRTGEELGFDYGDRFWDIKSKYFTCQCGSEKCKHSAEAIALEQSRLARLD
#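 Chemiluminescent proximity detection of H3K9 monomethylation, read after 10 min bead incubation in the dark. Reaction: 20 nM G9a, 500 nM biotin-H3K9 peptide, 20 uM SAM cofactor, 2 h, room temperature, following 15 min enzyme-compound preincubation.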
# PLK1 PBD block = PLK1 (human) polo-box domain binding inhibition; P53350; Plk1 PBD binding of FITC phosphopeptide, fluorescence polarization; Potency, µM, hits mostly inhibitors; AID 720504; hit rate 2.8% among 360,000; note: series mostly up to about 57 µM; nearly all actives have a fitted effect of over 65% in size
# A number is an active result; . = inactive; ? = inconclusive; / = no result given; [ ] = another dose, or the depositor's remark. Unless noted, calls come from the whole dose curve; as a rule, active = well fitted curve in the direction sought with a large enough effect; inconclusive = small, poorly fitted or top-dose-only effect, or another doubt; inactive = no such curve, though single readings can be large; an effect the other way counts as inactive or inconclusive.
SMILES,BAZ2B inh,JMJD2A Tudor,PI5P4Ka inh,HP1b binding inh,G9a block,PLK1 PBD block
O=C1NC(=S)SC1=Cc1ccc(F)cc1,/,.,-71.2,.,/,.
Cc1ccc(SC(CC(=O)c2ccc(F)cc2)C(=O)O)cc1 (configuration not stated),.,.,.,.,?,?
COc1ccc2nc(N(CCN(C)C)C(=O)/C=C/c3cccs3)sc2c1,/,.,.,.,14.1µM,.
N#Cc1ccc(C(=O)Nc2ccc3ccccc3c2)cc1,.,.,.,.,44.7µM,.
Cn1c(=O)[nH]c(=O)c2c1nc(N1CCN(c3cccc(Cl)c3)CC1)n2CCCc1ccccc1,.,/,/,/,18µM,/
CCCCc1ccc(C2C(C#N)=C(N)SC(N)=C2C#N)s1,50µM,/,/,/,?,/
CCC(C)C(NC(=O)OC(C)(C)C)C(=O)NC1COC2CC(n3cc(C)c(=O)[nH]c3=O)OC12 (configuration not stated),/,.,/,.,/,/
CC(C)SC1=NC(C)(C)C=C(/C=C/c2ccc(Cl)cc2Cl)N1,?,.,.,.,45µM,.
COC(=O)C[C@@H]1CC[C@@H](NS(=O)(=O)c2cccc(OC)c2)[C@@H](CO)O1,/,/,.,/,/,.
CCc1cc2c(SCC(=O)N3CCN(C(=O)c4cccs4)CC3)ncnc2s1,/,/,.,/,/,.
Cc1ccc(CN2C(=O)C(CC(C)C)Nc3ncnc(N4CCN(c5ccccn5)CC4)c32)cc1 (configuration not stated),?,79µM,.,.,?,.
O=C(c1cccc([N+](=O)[O-])c1)N1CCN(S(=O)(=O)/C=C/c2ccccc2)CC1,.,.,.,.,8.91µM,.
COc1ccccc1OC(=O)CCc1nc2ccccc2s1,?,.,?,.,50.1µM,?
COc1ccc(NC(=O)CSc2nnc(-c3ccoc3C)n2CCc2ccccc2)cc1,?,.,.,.,.[2.33 µM],.
O=C(COc1ccccc1Cl)Nc1cc(NC(=O)COc2ccccc2Cl)cc(C(=O)O)c1,50µM,.,.,.,.,.
CCOC(=O)c1n[nH]n2c1nc(=S)c1ccccc12,.,89.1µM,?,.,10µM,.
Cc1ccc(-c2ccc(=O)n(CC(=O)NCCc3ccc(Cl)cc3)n2)cc1,.,89µM,/,.,.,/
N[C@H](Cc1cc(I)c(Oc2ccc(O)c(I)c2)c(I)c1)C(=O)O,/,/,/,/,.[21.5 µM],/
CCC(C)c1ccc(OCCn2ccnc2)cc1 (configuration not stated),50µM,20µM,.,.,?,.
COCCNC(=O)C1(C)CCCN(CCC(=O)c2ccc(Br)cc2)C1 (configuration not stated),/,/,.,/,/,9.5µM
CNc1cccnc1C=NNC(N)=S,/,79.4µM,.,.,/,.
Cc1ccc2c(C)c(C(=O)N(Cc3ccc(Cl)cc3)C3CCS(=O)(=O)C3)oc2c1 (configuration not stated),.,.,/,.,.,/
O=C(NCS(=O)(=O)c1ccccc1)c1ccccc1,.,.,.,.,50.1µM,.
Cc1cc(C(F)(F)F)nn1Cc1n[nH]c(=S)n1-c1ccc(F)cc1,.,.,.,.,10µM,.
O=C(O)CCN1C(=O)/C(=C\c2ccncc2)SC1=S,.,.,.,.,56.2µM,.
SMILES,BAZ2B inh,JMJD2A Tudor,PI5P4Ka inh,HP1b binding inh,G9a block,PLK1 PBD block
COc1ccc(S(=O)(=O)Cc2ccc(C(=O)N3CCN(Cc4ccccc4)CC3)o2)cc1,.,.,.,.,35µM,.
COC(=O)c1c(NC(=O)CCCOc2cccc(C)c2)sc2c1CCC(C)C2 (configuration not stated),.,.,/,.,.,/
Cc1ccc(C2=NOC3(CC(=O)N(c4ccc(C)cc4)C3=O)C2)cc1 (configuration not stated),.,.,.,.,/,.
CCN(CC)c1ccc(C=C2C(=O)OC3(CCCCC3)OC2=O)cc1,?,.,.,.,?,.
CC(C)C(=O)N1c2nc(C(C)C)nn2C2(CCCCC2)[C@@H]2CCCC[C@@H]21,.,.,/,.,.,/
CC(Sc1nc2c(c(=O)[nH]1)CCCC2)C(=O)Nc1cc(C(F)(F)F)ccc1Cl (configuration not stated),.,.,/,.,.,/
O=S(=O)(c1ccccc1)N1CCN(S(=O)(=O)c2ccc(F)cc2)CC1,.,.,.,.,.[0.501 µM],.
COc1ccc2[nH]c3c(c2c1)CCN1C(=O)N([C@@H](C)C(=O)NCc2ccc(F)cc2)C(=O)[C@]31C,.,.,.,.,?,.
CC1CCCN(c2ccc(/C=C(\C#N)c3nn(-c4ccccc4)c(N)c3C#N)cc2[N+](=O)[O-])C1 (configuration not stated),?,?,.,.,22µM,.
COc1ccc(CNC(=O)CC(c2ccc(OC)c(OC)c2)N2Cc3ccccc3C2=O)cc1 (configuration not stated),.,.,/,.,.,/
Cc1cc(S(=O)(=O)Nc2cc3c(cc2NCc2ccccc2)n(C)c(=O)n3C)ccc1F,?,.,/,.,14µM,/
COc1ccc(NC(=S)NNC(=S)Nc2cccc(C(F)(F)F)c2)cc1,?,?,-78,?,22µM,?
O=C1c2ccc([N+](=O)[O-])cc2C(=O)N1c1ccc(Cl)cn1,.,.,.,.,.,.
CCOc1cccc2sc(N(CCCN(C)C)C(=O)c3ccc(S(=O)(=O)N(C)c4ccccc4)cc3)nc12,?,?,.,.,56µM,.
COC(=O)C1=C(C)N(C)C(=O)NC1c1cccc2ccccc12 (configuration not stated),.,.,.,.,.,.
CNc1ccc(Br)cc(C(=O)/C=C/c2ccc3c(c2)OCO3)c1=O,40µM,40µM,?,?,10µM,19µM
CC(C)(C)C1(C)OC(=O)C(=Cc2ccc(OCC(=O)Nc3ccccc3)cc2)C(=O)O1 (configuration not stated),.,.,.,.,.,2.4µM
CN(C)c1ccc(/C=C/CNC[C@H]2O[C@@H](n3ccc(N)nc3=O)[C@H](O)[C@@H]2O)cc1,/,/,.,/,/,.
COC(=O)c1c(NC(=O)CCCOc2ccc(C)cc2)sc2c1CCCC2,.,.,/,.,14µM,/
CC1=NOC(=O)/C1=C/c1ccc(N(C)C)cc1,.,.,/,.,?,?
Cc1cc(O)cc(C)c1NS(=O)(=O)c1ccc2ccccc2c1,.,.,.,.,.[2.33 µM],.
N#Cc1cccc(NS(=O)(=O)c2ccccc2Cl)c1,.,.,.,.,.,?
CN(C)/C=C/C(=O)c1ccc(-c2ccc(Cl)cc2Cl)o1,?,.,-64,.,45µM,.
CCCCNC(=O)C1c2ccccc2OCC(=O)N1CCc1c[nH]c2ccccc12 (configuration not stated),/,/,.,/,/,.
O=C(c1ccco1)N1CCN(S(=O)(=O)c2ccc(Br)s2)CC1,.,.,/,.,12.6µM,.
O=S(=O)(c1ccc(F)cc1)N1CCN(S(=O)(=O)c2cc(F)ccc2F)CC1,.,?,.,.,.[0.501 µM],21µM
O=C(CN1CCN(c2ccccc2O)CC1)Nc1ccc2c(c1)OCCCO2,.,.,.,.,?,.
CCCCN(C)C(=O)C1CCN(Cc2cccc(OCc3ccccc3)c2)CC1,?,40µM,.,.,13µM,.
